Data as given in the supplement of paper PMC11417369.
± gives the standard deviation of the averaged measurements. Over roughly 25,000 sequences, “ln(normalized median fluorescence intensity)” has its median near 10; the highest 2% begin near 12. This excerpt belongs to a sample that is enriched for the highest values.

System: PfAP2-G AP2 domain (GST-tagged)
Experiment: gcPBM binding intensity (ln(normalized median fluorescence intensity)); higher = stronger DNA binding
Method in brief: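 Binding intensity is defined as the maximum Masliner-normalised natural-log median intensity across replicate spots for either probe orientation. It was measured on an Agilent 4 × 180k array of primer-extended double-stranded 36-bp intergenic genomic probes and negative controls, to which GST-tagged P. falciparum DNA-binding domains made in E. coli were applied for 1 h in 1× PBS with 1% milk, 0.2 mg/ml BSA, 0.5% salmon testes DNA and 0.03% Triton X-100. Detection was by Alexa488 anti-GST antibody and scanning at 488 nm.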

| Sequence | gcPBM binding intensity (ln) |
| --- | --- |
| AACATATAAATGATATGTACACACATTTATATATAT [XGTACX_site7364] | 11.4 ± 0.53 |
| ATATATTTATTTTGTGCACACAACGCAAACCTTTTA [CACACA_site3508] | 10.5 ± 0.27 |
| AATTTACATATATATTGTACATTTATGTATATATAT [XGTACX_site4186] | 10.7 ± 0.52 |
| TTTATATACAAAAATGCACACGAAAAGTAATATATA [CACACA_site9387] | 10.28 ± 0.049 |
| ATAAATAATATAAATACACACTAAAAAAGATATATA [CACACA_site6397] | 10.01 ± 0.014 |
| TTATAATAATATAATACATGCATATATATTTAAATA [TGCATGCA_site903] | 9.62 ± 0.12 |
| ATATATATATATAGTAGTACTCTCTCTGTATATATA [XGTACX_site3754] | 11.3 ± 0.75 |
| TTCTTTTTAAATTACACACACATATAAATATGTATA [CACACA_site7618] | 10.04 ± 0.071 |
| AACATATAAAAATGTGCACACACACCCATATATATA [CACACA_site1525] | 10.4 ± 0.3 |
| TTTTTTTTTTTTGTGCGTACATACCATTTTAATAAT [XGTACX_site2760] | 11.6 ± 0.92 |
| TTGTATTAAAATCAAGTGCATATAATTTAAGTTCAT [GTGCAC_site9495] | 10 ± 0.16 |
| CTTATTTCCTTTTGTAGTACCTTATAATATATATAA [XGTACX_site8873] | 11.3 ± 0.69 |
| ATACTATAATAATACACACTCATTAGATATATAAAG [CACACA_site7787] | 9.99 ± 0.12 |
| AACTTCTTTTTTATAACACACAAAATATAAATACAA [CACACA_site4313] | 10.2 ± 0.43 |
| ACAGTATCTGGTAGCTGTACGAGTCGTAGAGAGTAG [XGTACX_site2041] | 11.2 ± 0.71 |
| TTTAAATTTTTATATTGTACTTTATTTATTTATTTA [XGTACX_site869] | 11.2 ± 0.85 |
| GGCATAAATATATGCACACACAAAAAAAAAAAAAAA [CACACA_site59] | 10 ± 0.65 |
| GAAAATAGCTAAAATACACACAATTAAAAATTATTA [CACACA_site3506] | 9.84 ± 0.16 |
| AAAAAAAAAAAAAAAAGTACACACTTTTGCCTACAT [XGTACX_site6583] | 11.6 ± 0.86 |
| ATATATATAATAAATACACACATTTATATAGATAAA [CACACA_site3254] | 9.925 ± 0.092 |
| TTTGACAAATTATTGTGTACACAATATTATTATATA [XGTACX_site8320] | 11.7 ± 1 |
| CATGCTTATATGTGCACACACAAAAGAAAAGAAAAA [CACACA_site1655] | 10.6 ± 0.62 |
| ATATATACCTAAGACACACACATATAGATTTATATA [CACACA_site6498] | 9.97 ± 0.028 |
| ATATGTATTAAGTGTACACATATAATGGGTTTGTTA [CACACA_site5682] | 11.7 ± 0.95 |

| Sequence | gcPBM binding intensity (ln) |
| --- | --- |
| TATATAATGGTAAAAACACACAAATATGAAGATGTT [CACACA_site722] | 9.87 ± 0.16 |
| ATTTATATTTATAAATGTACACATATATATTTCATT [XGTACX_site2723] | 11.2 ± 0.63 |
| GACAAATTATTGTGTACACAATATTATTATATATAC [CACACA_site6020] | 11.6 ± 0.89 |
| GAAATGTACAAATACGTACACACATATATATATATA [CACACA_site1541] | 11.6 ± 0.99 |
| TAGATATATAATTTGCGTACACAAATAATATATTTT [XGTACX_site6397] | 11.4 ± 0.97 |
| TCCTTTCTTTTTTAAACATGCATATGTAATATAAAT [TGCATGCA_site979] | 10 ± 0.26 |
| TATGCTATTATATATGTACACACCAATTTATTTATA [CACACA_site3918] | 11.3 ± 0.74 |
| TTAATGAAATATTATACACACAAAAAAATAATTTTA [CACACA_site4231] | 9.915 ± 0.092 |
| ATTCTTTTATTTAGTAGTACATTTGTATTTTATTCA [XGTACX_site5790] | 11.5 ± 0.95 |
| AATGTATAATTATAATGTACAAATAATATATAATAT [XGTACX_site5407] | 10.9 ± 0.4 |
| ATAGTATTTTTTATTACACACAAATAAAAAGAAAAA [CACACA_site2087] | 10.2 ± 0.26 |
| ATATATATATATGTGTGTACTTATTTATTTATTTGT [XGTACX_site549] | 11.5 ± 1 |
| CTTATACATAAATTTTGTACACACAAAAAAAAAAAA [XGTACX_site2665] | 11.2 ± 1.1 |
| TTTATATGTTTTAAGTGTACACATATAATGTATTTT [XGTACX_site3069] | 11.6 ± 0.91 |
| ATAATCACAAATAATTGTACATTTTGTTATATATAT [XGTACX_site7704] | 10.8 ± 0.45 |
| GTCTTAAAAATTAAAACACACGTTCACTTTCATATT [CACACA_site5803] | 10.05 ± 0.021 |
| TTTTTTATTACTTTGTGTACTTACACAGAACCTTAT [XGTACX_site6038] | 11.5 ± 0.88 |
| TTTTTTATTAAAAGTAGTACACATGAAAAAAAAAAA [XGTACX_site5524] | 11.8 ± 1 |
| AATATACACCCGTGTACACAAATATTTACAAAACGT [CACACA_site4786] | 11.7 ± 1.1 |
| ACTTTGCGTTAAAAGAGTACATAATATTTTTTTTTT [XGTACX_site7533] | 11.2 ± 0.73 |
| ATCTTTCGAACATGTACACACAGAAAAAAAAAAAAA [CACACA_site5393] | 11.3 ± 1 |
| TGACATATAAAATATTCACACACAAGTTATAGTTCT [CACACA_site9209] | 9.74 ± 0.11 |
| TATTTTTACCCATAAAGTACACATAAATATAAAATA [XGTACX_site177] | 11.5 ± 1 |
| ATTATACAAAATGGTAAGGAAAAGGAAATTTTTTTT [CACACA_negctrl_site1090] | 9.77 ± 0.014 |

| Sequence | gcPBM binding intensity (ln) |
| --- | --- |
| AATACATGAATATGTAGTACAGAAAAAAAAAATATA [XGTACX_site1945] | 11.7 ± 0.95 |
| TATAAAATTATGTGTACACAAATATAACTTTTCTTT [CACACA_site5554] | 11.7 ± 0.95 |
| ATATATATGGATGGACGTACGTATGTATGTAATTTC [XGTACX_site4135] | 11.3 ± 0.64 |
| ATATATATACTGTGTACACAAATATATATTATATAT [CACACA_site6104] | 11.6 ± 0.84 |
| ATTCTAAATTAAAATACACACATATATACATAATAT [CACACA_site2792] | 9.985 ± 0.021 |
| AAAAAATACCAAAGGGGTACTTACACATAATACTTA [XGTACX_site2111] | 11.4 ± 1.1 |
| ACCAAATTATCAAATGGTACACATAAAATAATAAAA [XGTACX_site865] | 11.3 ± 0.74 |
| ATATGTATTAAGTGTACACATATAATGTATTTTGTT [CACACA_site4177] | 11.6 ± 0.92 |
| ATGTACATTTTTTTCACACATACATTAATTTATGAG [CACACA_site5801] | 11.3 ± 0.87 |
| TTTCAAAGGAAATGGTGTACACAATTTTTCCTTTTT [XGTACX_site2340] | 11.7 ± 0.88 |
| TTAATACCCAGACACACACACACAAAATAAAATACA [CACACA_site7968] | 10.2 ± 0.4 |
| CAAGGAACCAGACACACACACATAAATGTATATATA [CACACA_site752] | 10.1 ± 0.18 |
| AAAAAAAAAATGTGCACACGCGTACACCCAAAAAAA [CACACA_site5149] | 11.7 ± 0.99 |
| GTAAGATTTCTTGTTGCATGCGGTAAAAAGTAAAAT [TGCATGCA_site469] | 10.6 ± 0.41 |
| TATATATATACATACGTACACACAAATATTAAAATA [CACACA_site1950] | 11.8 ± 1.2 |
| TGTAATAATTATTGCACGCACACAAAAACCTATAGA [CACACA_site2932] | 10.7 ± 0.4 |
| CATCTTATATAATCATGTACATATAGAGACTTCTTT [XGTACX_site7685] | 11.1 ± 0.63 |
| ATTATTAAAATGATATGTACGCACATAATATACATA [XGTACX_site3236] | 11.6 ± 0.94 |
| GTCGCCAAAAGGTGTACACATAATGCATTATCATAA [CACACA_site6112] | 11.7 ± 0.88 |
| ATATATATATATATGTGTACACAAAAAATATTATAT [XGTACX_site5741] | 11.6 ± 0.83 |
| TAGTATAAAATTATGTGTACACAAATATAACTTTTC [XGTACX_site5971] | 11.6 ± 0.78 |
| TATAAATAAATGCGTACACACTAATAAAAAAAAAAA [CACACA_site4630] | 11.6 ± 1.1 |
| TATATTACTTTGTGTTGTACGGAAATATATATATAT [XGTACX_site4309] | 11.3 ± 0.94 |
| AAATAAATCTTATGCACACAAATAATTAATTAAACA [CACACA_site1693] | 10.06 ± 0.014 |

| Sequence | gcPBM binding intensity (ln) |
| --- | --- |
| ATATATATATCTAATTGTACATATTTTATAAATAAG [XGTACX_site4840] | 11 ± 0.52 |
| TATATTATATTTTTATGTACTTATTTATTTTGTTTC [XGTACX_site6145] | 11.3 ± 0.67 |
| TTTGAACTTTTATATACACACATTATTATAGTATAG [CACACA_site6851] | 10.04 ± 0.071 |
| AATAAATAAATATATTGTACATATATATATATATAT [XGTACX_site8627] | 11 ± 0.53 |
| TATGATTCATAATAGTGTACGTAAAAATTGACTAGA [XGTACX_site5376] | 11.7 ± 1 |
| TATATATACATATACACACACACACCGATATATATA [CACACA_site8706] | 10.1 ± 0.26 |
| TGCTATAATTTATATACACACAAATATATACGCATA [CACACA_site4096] | 10 ± 0.14 |
| TTTTTCCAATCAGATGCATGTTACTATATTTGGTTC [TGCATGCA_site52] | 9.96 ± 0.014 |
| ATATATAATATATACACACACATGTATATATAAATA [CACACA_site1968] | 9.87 ± 0.16 |
| ACCCAAGAGAAAAGAGAAAGAAATATGTGTATATTG [GTGCAC_negctrl_site214] | 9.92 ± 0.042 |
| AAATTAAATAAATTTACACACTAAAAATTACAGATA [CACACA_site4722] | 9.88 ± 0.028 |
| TTTATACAAATATGTACACACTAAATATATATTATG [CACACA_site4413] | 11.5 ± 0.77 |
| CTTTTTTTCTTTCCAAGTACTAAATTCATACAAATT [XGTACX_site2605] | 10.8 ± 0.51 |
| AATTATATAAGCCACGCATGTGTGCATAAAAATACA [TGCATGCA_site114] | 10.2 ± 0.14 |
| TTTTTTTTCTCACAAAAAATAATTAACAAAAAGGAA [XGTACX_negctrl_site154] | 10.2 ± 0.32 |
| TGCATGCATTATCATAGTACATATAATGTTGTATAA [XGTACX_site2775] | 10.7 ± 0.45 |
| TATGTATTCATATGTTGTACATTATATATAATAAGT [XGTACX_site6589] | 11.2 ± 0.79 |
| TATATATACATACGTACACACAAATATTAAAATATA [CACACA_site1951] | 11.5 ± 1.1 |
| AAAGAATTTGCATATACACACAAAAAAATATATACA [CACACA_site386] | 10.03 ± 0.035 |
| TGTATTATATATACACAAATATTTATGTGTGTGTTT [XGTACX_negctrl_site475] | 10.1 ± 0.11 |
| AAATGTGTTAATGTGCGTACACATATATATAATATT [XGTACX_site2792] | 11.7 ± 1.1 |
| TCTTTTTAATTTATATGTACTTATATTAATTATAAG [XGTACX_site7524] | 11.4 ± 0.97 |
